Measurements published in PubChem BioAssay AID720542 (National Center for Advancing Translational Sciences (NCATS), 2013).
In all, about 360,000 compounds went through this assay and about 740 (0.21%) were called active. Inconclusive results (about 2%) are left out. This is one part of a sample in which actives are shown more often than they occur. Calls follow the shape of the dose curve; as a rule, active = well fitted inhibition curve with a large enough effect; inconclusive = small, poorly fitted or top-dose-only effect; inactive = no such curve, though single readings can be large or run the other way.
Also: nearly all actives have a fitted effect of over 45% in size.
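For activity change, negative = inhibition in this document: 0% = vehicle wells and -100% = peptide control.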
Potency is read from the fitted curve at half-maximal effect.

What follows are compounds tested on Plasmodium falciparum AMA1 (3D7) - RON2 peptide interaction (assay: qHTS for Inhibitors of AMA1-RON; Towards Development of Antimalarial Drug Lead: Primary Screen). Conditions: AlphaScreen AMA1-biotinylated RON2 peptide binding; series mostly up to 58.2 µM; activity change, negative = inhibition: at the top concentration.
Excerpt: Plasmodium, the causative agent of malaria, is one of the world's deadliest parasitic diseases. Currently there is no vaccine available and there is widespread resistance to common anti-malarial drugs. This warrants novel, alternative approaches for developing improved therapy. During infection, one such essential interaction is between two parasite proteins, the apical membrane antigen1 (AMA1) that is translocated onto the merozoite surface and the rhoptry neck protein 2 (RON2), which is transferred to the red blood cells (RBC) membrane during invasion (Besteiro et.al., 2009). Recently, the Miller lab has shown that the interaction between AMA1 and RON2 is essential for junction formation of the parasite with the host cell (Srinivasan et.al., 2011). The binding of the RON2 peptide to the hydrophobic pocket in AMA triggers the formation of the moving junction which provides a firm anchor for the parasite to pull itself into the RBC using its actin-myosin motor; an irreversible step that commits the parasite for invasion. Only one AMA1 and RON2 genes exists in Plasmodium and there are no alternate pathways. Moreover, the region corresponding to RON2 peptide is conserved in all P. falciparum isolates for which sequences are available. The key residues in the AMA1 hydrophobic pocket that binds RON2 are also conserved and indicate a functional constraint governing this essential step in invasion since a short RON2 peptide (RON2L) corresponding to the binding region on AMA1 is sufficient to compete with the native RON2 protein and inhibits invasion (Tonkin et.al, 2011). Therefore, developing small molecule inhibitors of this interaction offers a promising target opening a new arena for anti-malarial therapeutics drug design.
In collaboration with the Miller lab, a quantitative High Throughput Screen using the AlphScreen technology was developed using a recombinant his-tagged AMA1 and a biotinylated RON2 peptide. This fluorescent screen was assayed against the NIH Molecular Libraries Small Molecule Repository (MLSMR). Inhibition of this protein-protein interaction is the desired outcome of this assay. However, due the limitations of this AlphaScreen assay, a large number of artifacts were observed. An AlphaScreen counterscreen was run to identify the true inhibitors, triage compound activity, and weed out false positives.
NIH Chemical Genomics Center [NCGC]
NIH Molecular Libraries Probe Centers Network [MLPCN]
Assay Submitter (PI): Louis Miller, National Institute of Allergy and Infectious Disease (NIAID)
Two microliters of his-tagged AMA1 3D7 allele protein (final concentration 25 nM) was dispensed into a 1,536-well assay plate. Small molecules and positive control peptides were pin-transferred (23 nL or 46 nL) via Kalypsys pin-tool equipped with a 1,536-pin array, resulting in final compound and peptide concentration ranges of 91.5 nM - 57.2 µM, and 15.6 nM - 2.00 µM, respectively. Unlabeled RON2 peptide or R1 peptide ([…]) that specifically binds the 3D7 AMA1 was used as a positive control that inhibited the binding of RON2L to AMA1. After 15 minutes incubation, 1 uL of biotinylated RON2 peptide (final concentration 25 nM) or buffer were dispensed and the assay plate was incubated for an additional 30 minutes at room temperature and protected from light. This was followed by an addition of 1 uL mixture of donor and acceptor beads (10 ug/mL final concentrations for each). The plates were incubated for 30 min at room temperature and read using the EnVision(R) plate reader (PerkinElmer). Maximum inhibition response was normalized to the positive control signal while no inhibition response was normalized to the DMSO treated wells.
For COc1ccc(CCNC(=O)C(=O)NCC2OCCN2S(=O)(=O)c2ccc(OC)c(C)c2)cc1 (stereo unspecified), the “activity change, negative = inhibition” value was 9.2% (inactive). In the case of Cc1ccc(NC(=O)COC(=O)CCc2nc3ccccc3n2-c2ccccc2)c(C)c1, the “activity change, negative = inhibition” value is reported as -3.7% (inactive). In the case of Cc1ccc(C2CC(c3cccc(Br)c3)n3nc(N)nc3N2)cc1 (stereo unspecified), the “activity change, negative = inhibition” value is reported as -13% (inactive). In the case of O=C(Nc1ccccc1-c1nnn(CC(=O)N2CCCc3ccccc32)n1)c1cccc(Cl)c1, the “activity change, negative = inhibition” value is reported as -16.6% (inactive). For CCN(C(=O)COC(=O)c1sccc1C)c1c(N)n(Cc2ccccc2)c(=O)[nH]c1=O, the “activity change, negative = inhibition” value was 3.44% (inactive). In the case of Cc1ccc(NC(=O)CN2CCCCC2)c2c1CC(C)(C)O2, the “activity change, negative = inhibition” value is reported as -1.13% (inactive). For CCn1c(SCC(=O)Nc2cc(C)c(Cl)cc2OC)nnc1-c1ccco1, the Potency was 33.6 µM (active). In the case of CN(C)c1ccc(C(CC(=O)O)C(=O)O)cc1 (stereo unspecified), the “activity change, negative = inhibition” value is reported as -25.3% (inactive). Cc1ccc(-c2nn(C(C)(C)C)c3ncnc(N)c23)cc1 was tested, and the “activity change, negative = inhibition” value was 1.93% (inactive). In the case of Cc1coc(C)c1C(=O)CC1(O)C(=O)N(C)c2ccc(Cl)cc21 (stereo unspecified), the “activity change, negative = inhibition” value is reported as -2.7% (inactive). Cc1cc(NC(=O)CSc2nnnn2-c2ccc(F)cc2)no1 was tested, and the “activity change, negative = inhibition” value was 12.3% (inactive). O=C(c1ccc(Br)o1)N(c1ccccn1)C1CCCCC1 was tested, and the “activity change, negative = inhibition” value was -23.6% (inactive). For CCOC(=O)c1c(-n2cnnn2)sc(C)c1C, the “activity change, negative = inhibition” value was -5.49% (inactive). With C=CCc1cccc2cc(C(=O)Nc3ccc(NC(C)=O)cc3)c(=O)oc12 the “activity change, negative = inhibition” value was -3.69% (inactive). In the case of Cc1ccc(CN2CCN(/N=C/c3ccco3)CC2)c(C)c1, the “activity change, negative = inhibition” value is reported as -3.91% (inactive). With CC1=C(C(=O)Nc2ccc(Cl)cc2)C(c2ccco2)NC(=O)N1 (stereo unspecified) the “activity change, negative = inhibition” value was 5.1% (inactive). With CCN(c1ccc(NC(=O)COC(=O)CCc2nc3ccccc3n2-c2ccccc2)cc1)C(C)C the Potency was 10 µM (active). CCn1cc(/C=C2/SC(=S)NC2=O)c(C)n1 was tested, and the “activity change, negative = inhibition” value was -5.21% (inactive). In the case of O=C(Nn1cnnc1)c1cc(Cl)ccc1Cl, the “activity change, negative = inhibition” value is reported as 3.21% (inactive). CCOC(=O)c1ccccc1NC(=O)COC(=O)C(Cc1c[nH]c2ccccc12)NC(C)=O (stereo unspecified) was tested, and the “activity change, negative = inhibition” value was -8.99% (inactive). For COc1ccc(NC(=O)NC2CC3CCCC(C2)N3Cc2ccccc2)cc1 (stereo unspecified), the “activity change, negative = inhibition” value was 1.56% (inactive). With COc1cccc(-c2ccc3c(c2)N(Cc2ccccc2OC)C(=O)C(C)S3)c1 (stereo unspecified) the “activity change, negative = inhibition” value was -17.7% (inactive). COc1cc(Cl)c(C)cc1NC(=O)CSc1nnc(-c2ccco2)n1CC(C)C was tested, and the “activity change, negative = inhibition” value was -19.4% (inactive). COC(=O)c1c(NC(=O)C(=O)N2CCCCC2)sc2c1CC(C)(C)OC2 was tested, and the “activity change, negative = inhibition” value was 50.7% (inactive). In the case of C/C=C/C=C/C(=O)OCC(=O)Nc1ccc(Cl)cc1, the “activity change, negative = inhibition” value is reported as -15.1% (inactive). CCCCN=C1N/C(=C\c2ccco2)C(=O)N1c1ccccc1 was tested, and the “activity change, negative = inhibition” value was -7.64% (inactive). In the case of CC(C)NC(=O)NCCCCCCS(C)=O (stereo unspecified), the “activity change, negative = inhibition” value is reported as -0.738% (inactive). With Cc1cc(NC(=O)CSc2nnc(-c3ccc(Cl)s3)o2)no1 the Potency was 2.24 µM (active). CCCCN1C(=O)CCC(C(=O)O)C1c1ccc(OC)cc1 (stereo unspecified) was tested, and the “activity change, negative = inhibition” value was -2.98% (inactive). For O=S1(=O)CCN(Cc2ccccc2Cl)CC1, the “activity change, negative = inhibition” value was -14% (inactive). In the case of CC(C)CCNC(=O)Cn1c(=O)oc2cc(S(=O)(=O)N3CC(C)CC(C)C3)ccc21 (stereo unspecified), the “activity change, negative = inhibition” value is reported as 13.5% (inactive). In the case of CN(C(=O)CN(CCO)CC(=O)N(C)C(C)(C)Cc1ccccc1)C(C)(C)Cc1ccccc1, the “activity change, negative = inhibition” value is reported as 14.9% (inactive). With C=CC(=O)Nc1ccc(Nc2ccnc(Nc3ccc(N4CCN(C)CC4)cc3)n2)cc1 the Potency was 15.8 µM (active). In the case of Oc1ccc2ccccc2c1N=Nc1nccs1, the Potency is reported as 28.2 µM (active). For CC(=O)Nc1ccc(S(=O)(=O)Nc2nc3n(n2)C(c2ccccc2)CC(=O)N3)cc1 (stereo unspecified), the “activity change, negative = inhibition” value was -0.175% (inactive). In the case of CN(Cc1ccccc1F)c1cc2c(c3c1ccn3C)C1CCC2O1 (stereo unspecified), the Potency is reported as 31.6 µM (active). For O=c1ccc2cc(S(=O)(=O)NCCCc3ccccc3)ccc2[nH]1, the “activity change, negative = inhibition” value was 1.59% (inactive). COc1ccc(C2CC(c3ccc(Cl)cc3Cl)Nc3nc(N)nn32)cc1OC (stereo unspecified) was tested, and the “activity change, negative = inhibition” value was -7.14% (inactive). With O=C(CSc1nnc(-c2ccncc2)o1)Nc1cccc(Cl)c1 the “activity change, negative = inhibition” value was 8.5% (inactive). For COc1cccc(N(C(=O)c2snc(C(N)=O)c2N)C(C(=O)NCC2CCCO2)c2c[nH]c3ccccc23)c1 (stereo unspecified), the “activity change, negative = inhibition” value was -5.17% (inactive). With O=C(Nc1cccnc1Oc1ncnc2cc(Cl)ccc12)c1ccc(F)cc1 the “activity change, negative = inhibition” value was -12.6% (inactive). With COCCNC(=O)C1CCCN(Cc2ccccc2Cl)CC1 (stereo unspecified) the “activity change, negative = inhibition” value was -2.5% (inactive). In the case of CC1CCCN(C(=O)Cn2c(=O)oc3ccccc32)C1 (stereo unspecified), the “activity change, negative = inhibition” value is reported as 19.1% (inactive). Cc1cccc(C)c1NC(=O)CN1C(=O)C(C)Oc2ccccc21 (stereo unspecified) was tested, and the “activity change, negative = inhibition” value was -12.1% (inactive). With Cc1occc1-c1nnc(SCC(=O)NC2CCCCC2)o1 the “activity change, negative = inhibition” value was -2.44% (inactive). For COc1ccc(CNC(=O)COC(=O)C2=Cc3ccccc3OC2)cc1, the “activity change, negative = inhibition” value was 51.9% (inactive). With CCOc1ccccc1NC(=O)Cn1ncc2ccc([N+](=O)[O-])cc21 the “activity change, negative = inhibition” value was -2.2% (inactive). In the case of Cc1cc(NC(=O)CCS(=O)(=O)c2ccc(F)cc2)no1, the “activity change, negative = inhibition” value is reported as -10% (inactive). For CN(/C(=N/S(=O)(=O)c1cccs1)c1ccccc1)c1ccc(O)cc1, the “activity change, negative = inhibition” value was 1.51% (inactive). With COC(=O)c1ccc2ccccc2c1OC1OC(CO)C(O)C(O)C1NC(C)=O (stereo unspecified) the “activity change, negative = inhibition” value was 6.75% (inactive). For CC1(C)O[C@@H]2[C@H](O1)[C@@H](COS(=O)(=O)O)O[C@H]2n1ccc(=O)[nH]c1=O, the “activity change, negative = inhibition” value was 0.295% (inactive). In the case of COC(=O)c1ccc(NC(=O)CSc2nnc(C3CC3)n2C)cc1, the “activity change, negative = inhibition” value is reported as -1.1% (inactive). In the case of C=C1c2c(Cl)ccc(O)c2C(O)=C2C(=O)[C@]3(O)C(O)=C(C(N)=O)C(=O)[C@@H](N(C)C)[C@@H]3[C@@H](O)C12 (stereo partly specified), the Potency is reported as 1.41 µM (active). With CC1(C)Cc2c(sc(NC(=O)C(=O)NCC3CCCO3)c2C(=O)O)CO1 (stereo unspecified) the “activity change, negative = inhibition” value was 139% (inactive). For CC(c1ccco1)N(C(=O)COc1ccccc1[N+](=O)[O-])c1ccccn1 (stereo unspecified), the “activity change, negative = inhibition” value was 3.66% (inactive). CCC(C)C(=O)Nc1ccccc1N1CCN(c2ccc(F)cc2)CC1 (stereo unspecified) was tested, and the “activity change, negative = inhibition” value was -27.4% (inactive). COCCCNC(=O)c1c(F)c(F)c(F)c(F)c1F was tested, and the “activity change, negative = inhibition” value was 2.58% (inactive). With Cc1ccc(C2=C/C(=C\c3cccnc3)C(=O)O2)cc1 the “activity change, negative = inhibition” value was 0.0252% (inactive). For Nc1ccc2nc3c(=O)[nH]c(=S)[nH]c3nc2c1, the Potency was 1.41 µM (active). For N#Cc1cccc(CSc2nnc(CCCO)n2-c2ccccc2)c1, the “activity change, negative = inhibition” value was 11.9% (inactive). O=C(Nc1cccc(S(=O)(=O)NC2=NCCC2)c1)C1CCCCC1 was tested, and the “activity change, negative = inhibition” value was 16.3% (inactive).
